# In the supplement of paper PMC6411743:
# ± gives the standard deviation of the averaged measurements. Targets with the largest changes are over-represented here; the source holds about 5,400 in all.
# Molecular target: A0A0A0MT26|P13637|P13637-2|P13637-3 (UniProt P13637)
# Assay: NP40-soluble protein abundance relative to vehicle (solubility fold change) (ratio); higher = more soluble protein in presence of GTP
# Experimental: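 Solubility proteome profiling in Jurkat crude lysate. Lysate was treated with Mg-GTP (0.1-10 mM) for 10 min at room temperature and 3 min at 37 °C, then solubilised with 0.8% NP40 and benzonase, followed by ultracentrifugation. Proteins were quantified by TMT10 LC-MS/MS; the value is the NP40-soluble abundance relative to the NP40-processed vehicle, from 3 independent experiments.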
smiles,measurement,setting,value
Nc1nc2c(ncn2[C@@H]2O[C@H](COP(=O)(O)OP(=O)(O)OP(=O)(O)O)[C@@H](O)[C@H]2O)c(=O)[nH]1 [guanosine triphosphate],NP40-soluble protein abundance,concentration: 0.1mM,1.01 ± 0.05
same,NP40-soluble protein abundance,concentration: 0.5mM,1.01 ± 0.028
same,NP40-soluble protein abundance,concentration: 1mM,1.02 ± 0.028
same,NP40-soluble protein abundance,concentration: 2mM,0.982 ± 0.029
same,NP40-soluble protein abundance,concentration: 4mM,1.01 ± 0.042
same,NP40-soluble protein abundance,concentration: 6mM,1 ± 0.0083
same,NP40-soluble protein abundance,concentration: 8mM,1 ± 0.034
same,NP40-soluble protein abundance,concentration: 10mM,0.958 ± 0.047
